PubChem BioAssay AID504332 (National Center for Advancing Translational Sciences (NCATS), 2011)
In all, about 350,000 compounds went through this assay and about 31,000 (8.9%) were called active. About 15% were inconclusive and are not listed. This excerpt belongs to a sample that is enriched for actives. A number with no mark means an inactive call. Calls follow the shape of the dose curve; as a rule, active = well fitted inhibition curve with a large enough effect; inconclusive = small, poorly fitted or top-dose-only effect; inactive = no such curve, though single readings can be large or run the other way.

Molecular target: Histone-lysine N-methyltransferase EHMT2 (Homo sapiens) (UniProt Q96KQ7)
Assay: qHTS Assay for Inhibitors of Histone Lysine Methyltransferase G9a; also: nearly all actives have a fitted effect of over 75% in size
Settings: G9a H3K9 monomethylation, AlphaScreen, 2 h; series mostly up to 59 µM; activity, negative = inhibition: at the top concentration
Method in brief: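 Compounds were preincubated with 20 nM G9a for 15 min, after which biotinylated H3K9 peptide (500 nM) and SAM (20 uM) started a 2 h room-temperature reaction. Monomethylated product was quantified by antibody-based AlphaScreen chemiluminescence.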
% is scaled to controls: 0 for no effect and ±100 for the full control effect; potency is read from the fitted curve at half-maximal effect.

Sequence of Histone-lysine N-methyltransferase EHMT2 (Homo sapiens) (Q96KQ7 913-1193 limits assumed): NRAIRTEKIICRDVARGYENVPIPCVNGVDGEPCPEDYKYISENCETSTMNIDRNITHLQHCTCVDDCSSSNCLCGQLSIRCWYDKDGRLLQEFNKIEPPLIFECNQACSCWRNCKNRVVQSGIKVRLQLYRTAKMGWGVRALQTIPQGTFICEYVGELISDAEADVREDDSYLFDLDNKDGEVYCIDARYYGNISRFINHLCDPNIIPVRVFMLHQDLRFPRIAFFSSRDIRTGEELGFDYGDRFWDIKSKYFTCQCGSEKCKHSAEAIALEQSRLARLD

Structure (SMILES)	activity, negative = inhibition	Potency
COCC(C)N=CC1=C(O)CC(C)(C)CC1=O (stereo unspecified)	10.1%	–
O=C(C1=C(O)C(=O)N(Cc2ccccc2)C1c1ccco1)c1ccco1 (stereo unspecified)	0.744% [at 12.7 µM]	–
Cc1cc(=O)[nH]c(=S)[nH]1	-41.8% [at 2.33 µM]	–
CCC(=O)Nc1ccc2nc(C)n(Cc3ccccc3Cl)c(=O)c2c1	6.34%	–
COc1ccccc1-c1ccnc2[nH]n(-c3ccccc3)c(=O)c12	-27.4%	–
CCC(=O)N1c2ccccc2CC1C(=O)N1CCN(c2ccccc2)CC1 (stereo unspecified)	-1.15%	–
Cc1cc(/C=C(/C#N)C(=O)Nc2ccc(Cl)cc2)c(C)n1-c1cccnc1	23.3%	–
CC(=O)c1ccc(S(=O)(=O)NCCC(=O)N2CCN(c3ccccn3)CC2)cc1	-0.0681% [at 12.7 µM]	–
COc1ccccc1NS(=O)(=O)c1ccc(C)c(C(=O)NCC(c2ccco2)N(C)C)c1 (stereo unspecified)	22.9% [at 0.501 µM]	–
O=C(Nc1ccc(F)cc1)c1cc2c(s1)CCCC2	45% [at 102 µM]	–
CN1CCCN(S(=O)(=O)c2ccc3c(c2)OCCO3)CC1	76.4%	–
O=C(O[C@@H]1[C@H](Cc2ccccc2)NS(=O)(=O)[C@H]2C[C@@H]3C=C[C@]12O3)c1ccccc1Br	6.72% [at 0.501 µM]	–
O=C(CSc1n[nH]c(-c2cccs2)n1)N1CCCCC1	-2.34% [at 2.33 µM]	–
Cc1ccccc1CSCCNC(=O)C1CCN(S(=O)(=O)Cc2ccccc2)CC1	-6.76%	–
Cc1ccc(C2(C)NC(=O)N(CC(=O)Nc3ccccc3C(=O)N3CCCCC3)C2=O)cc1 (stereo unspecified)	-31.9% [at 102 µM]	–
COc1cc(SC)ccc1C(=O)N(Cc1ccccc1)c1ccccc1	55.7% [at 102 µM]	–
CSc1ccccc1OCc1cc(C(=O)N2C[C@H]3CC[C@H]2C3)no1	39.3% [at 102 µM]	–
O=C(NCCc1c[nH]c2ccccc12)c1cccc(Br)c1	0.2% [at 2.33 µM]	–
O=C1N/C(=C/c2cccs2)C(=O)N1Cc1ccc(F)cc1	-10.9% [at 102 µM]	–
CCOc1cccc(C(=O)Nc2nnc(S(=O)(=O)N(C)c3ccc(C)cc3)s2)c1	5.27%	–
COc1ccc(C(=O)Nc2onc3c2CCCC3)cc1	-27.1%	–

Structure (SMILES)	activity, negative = inhibition	Potency
CC(=O)c1cc2c(cc1NC(=O)Cn1nc(-c3ccc(F)cc3)ccc1=O)OCO2	-6.97%	–
O=C(COc1ccc(Cl)cc1[N+](=O)[O-])N1CCCCC1	-22.5% [at 102 µM]	–
COc1ccc(C2NC(=O)c3ccccc3N2)cc1 (stereo unspecified)	2.64% [at 102 µM]	–
Cc1ccc(S(=O)(=O)c2nc(-c3ccco3)oc2SCC(=O)Nc2ccc(F)cc2)cc1	0.772%	–
O=C(Oc1ccc(Br)cc1C(=S)N1CCOCC1)c1cccc([N+](=O)[O-])c1	–	7.08 µM (active)
COc1ccc(N2CCN(S(=O)(=O)CCNC(=O)C34CC5CC(CC(C5)C3)C4)CC2)cc1	–	44.7 µM (active)
Cc1cccc(-c2nc3ccc(C(=O)NCCN4CCN(C)CC4)cc3nc2-c2cccc(C)c2)c1	–	70.8 µM (active)
CCOC(=O)Cn1c(=O)n(C2CCCCC2)c2nc(-c3cccc(OC)c3)nc(C(N)=O)c21	9.68%	–
O=C(Nc1ccc(F)c([N+](=O)[O-])c1)C1CC(=O)N(Cc2ccccc2)C1 (stereo unspecified)	-40.7% [at 102 µM]	–
CCOc1ccc(C(=O)Nc2cc(Cl)ccc2-n2cncn2)cc1OC	–	15.8 µM (active)
Cn1c(SCC(=O)N2CCCC2)nnc1-c1ccc2c(c1)OCO2	-0.309% [at 102 µM]	–
S=c1[nH]nc(COc2ccccc2)n1-c1ccccc1	–	2.51 µM (active)
CCN1C(=O)c2cccc3c(N)ccc1c23	–	39.8 µM (active)
COc1ccc(NS(=O)(=O)c2ccc3oc(SCC(N)=O)nc3c2)cc1	-10.5% [at 102 µM]	–
Cc1ccc(OCC(=O)Nc2ccc(OCc3cc(=O)n4c(C)csc4n3)cc2)cc1C	29%	–
Cc1cccc(NC(=O)c2sc3nc(N4CCOCC4)c4c(c3c2N)CCCC4)c1	6.18% [at 0.501 µM]	–
CCOc1ccc(NC(=O)CSc2nc3c(c(=O)n2-c2ccccc2OC)SCC3)cc1	–	31.6 µM (active)
CNC(=S)NNC(=O)c1oc2nc(-c3ccccc3)cc(-c3ccco3)c2c1N	–	10 µM (active)
O=C(NCc1ccccc1)C(c1ccco1)N(C(=O)c1csnn1)c1ccccc1F (stereo unspecified)	1.04% [at 102 µM]	–
CC(=O)c1ccc(N2CCN(CC(=O)Nc3ccccc3N3CCOCC3)CC2)cc1	-4.9%	–
CCOC(=O)N1CCC(N2Cc3cccc(C(=O)Nc4c(C)cccc4CC)c3C2=O)CC1	11.5% [at 102 µM]	–

Structure (SMILES)	activity, negative = inhibition	Potency
CN(C(=O)CSc1nc2ccccc2n1Cc1ccccc1C#N)c1ccccc1	-8.09%	–
Cc1ccc(Oc2c(C(F)(F)F)oc3c(CN4CCCCC4)c(O)ccc3c2=O)cc1	-2.63%	–
O=C(COC(=O)c1ccc([N+](=O)[O-])cc1Cl)NC(=O)c1ccccc1	-29.5% [at 102 µM]	–
COC(=O)c1ccc(NC(=S)Nc2cccc(C)n2)cc1	-9.29% [at 12.7 µM]	–
Cc1c(Cl)cccc1NC(=S)NCc1ccc2c(c1)OCO2	4.92%	–
COC(=O)C(CC(=O)Nc1cc(C)ccc1C)Nc1ccccc1OC (stereo unspecified)	-11.9% [at 2.33 µM]	–
Cc1ccc(COc2ccc(/C=N/NC(=O)CN3CCCCC3)cc2)cc1	-11.8% [at 102 µM]	–
Cc1ccc2nc(-c3ccc(O)cc3)c(Nc3ccc4c(c3)OCO4)n2c1	–	3.55 µM (active)
CC(C)c1ccc(NC(=O)NC2CCCCC2)cc1	1.01%	–
Cc1ccc(S(=O)(=O)N2CCC(C(=O)NCCC3=CCCCC3)CC2)cc1C	15.2% [at 0.501 µM]	–
Cc1ccc(S(=O)(=O)N2CCN(C(=O)CCC(=O)NC3CCCc4ccccc43)CC2)cc1 (stereo unspecified)	-0.0182% [at 102 µM]	–
Cc1ccc(-n2cnc3cc(C(=O)NCCC4=CCCCC4)ccc32)cc1Cl	-3.44%	–
Cc1ccc2cc(C#N)c(SCC(=O)NCC3CCCO3)nc2c1C (stereo unspecified)	-4.15% [at 102 µM]	–
C#CCOCCOCCOCCNc1nc(N2CCN(C(=O)CCCCCCCCCCNC(=O)[C@H](CCCCN)n3cc(C)nn3)CC2)nc(N2CCN(C(=O)CCCCCCCCCCNC(=O)[C@H](CO)n3cc(CCCSC)nn3)CC2)n1	-8.81% [at 2.33 µM]	–
CCOc1ccccc1/C=N/NC(=O)CNC(=O)COc1ccccc1	1.78% [at 102 µM]	–
COc1ccc(CCNC(=O)Cn2c(=O)n(-c3ccccc3)c(=O)c3c(C)c(C)sc32)cc1OC	-27%	–
COC(=O)Cc1[nH]n(-c2nc3ccccc3s2)c(=O)c1C(C)=Nc1ccc(OC)cc1	–	2.82 µM (active)
Cc1cccc(-n2c(C)cc(/C=N\NC(=O)c3cccs3)c2C)c1	1.88%	–
CC(OC(=O)c1ccc2ccccc2n1)C(=O)c1ccccc1 (stereo unspecified)	27.2% [at 102 µM]	–
